For 85 compounds, inhibition results are on record in PubChem BioAssay AID588852 (The Scripps Research Institute Molecular Screening Center, 2011).

The whole screen tested about 360,000 compounds, of which about 4,600 (1.3%) were called active.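 The calls were made as follows: active = percent inhibition above its own plate's cutoff, namely the mean of that plate's compound wells plus 3 SD; inactive = the rest.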 What follows is part of a selection rich in actives, with near analogues and random picks from the rest. Peptide text beside a SMILES is read from it. * marks the point of attachment. Bz = O=C(c1ccccc1)*

In the test the target is Muscarinic acetylcholine receptor M1 (Homo sapiens) (UniProt P11229). The test is described as follows: human M1 muscarinic receptor antagonists, primary screen, CHO-K1 cells, Fluo-8 calcium fluorescence, 1536-well (AID 588852).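 Also: peak over basal fluorescence ratio during 140 s after agonist addition; 0% = ACh EC80 plus DMSO and 100% = DMSO alone without agonist.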 The following applies: CHO-K1 hM1, Fluo-8 calcium fluorescence, ACh EC80 antagonist; at 3 µM; active compounds read high.
Chain of Muscarinic acetylcholine receptor M1 (Homo sapiens) (P11229 whole entry, looked up): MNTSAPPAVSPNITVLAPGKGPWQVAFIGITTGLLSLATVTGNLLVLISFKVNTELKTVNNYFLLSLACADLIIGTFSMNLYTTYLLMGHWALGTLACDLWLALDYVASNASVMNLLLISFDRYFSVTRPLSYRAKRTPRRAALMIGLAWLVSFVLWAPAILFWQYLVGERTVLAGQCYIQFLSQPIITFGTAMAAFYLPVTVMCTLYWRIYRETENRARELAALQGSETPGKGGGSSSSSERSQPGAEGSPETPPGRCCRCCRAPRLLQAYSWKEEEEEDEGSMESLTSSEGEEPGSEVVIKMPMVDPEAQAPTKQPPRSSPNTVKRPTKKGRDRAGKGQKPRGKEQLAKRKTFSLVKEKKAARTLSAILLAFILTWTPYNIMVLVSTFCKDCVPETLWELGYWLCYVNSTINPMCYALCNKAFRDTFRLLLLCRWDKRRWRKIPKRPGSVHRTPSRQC
Usually inhibition stands for the relative decrease from the control value, in per cent. As for `CCOC(=O)/C(N=Nc1cc(C(=O)O)cc(C(=O)O)c1)=C(\O)CCl`, the inhibition was -12% (inactive).
The value for `NC(c1ccccc1)c1csc(NC(=O)Nc2cccc(C(F)(F)F)c2)n1` (stereo not given) was 6.11% (inactive); that for `COc1ccccc1CN1CCN(C(c2ccccc2)c2ccccc2)CC1` was 63.6% (active); that for `CSc1ccccc1C(=O)Nc1cccc(C(C)=O)c1` was 0.3% (inactive).
The value for `COc1ccccc1C(=O)NC(CCSC)C(=O)N1CCN(C(C)=O)CC1` (stereo not given) was -18.2% (inactive); that for `Cc1nc2c(OCc3ccc(Cl)cc3Cl)cccn2c1N(C)CC1CC1` was 43.8% (active).
The value for `S=C(Nc1ccccc1)Nc1ccc2ccccc2c1` was -3.01% (inactive).
Regarding `O=C(Nc1ccc(S(=O)(=O)Nc2nccs2)cc1)c1cc(-c2ccncc2)nc2ccccc12`, the inhibition is -10.5% (inactive).
`Cc1ccc(SCC(=O)N2CCN(c3ccc(F)cc3)CC2)cc1`: the inhibition was 1.11% (inactive).
The value for `CCSc1nc2sc3c(c2c(=O)[nH]1)CC(C)(C)OC3` was -5.74% (inactive); that for `COc1ccccc1C(CNC(=O)c1ccc(C)c(S(=O)(=O)N2CCCCC2)c1)N(C)C` (stereo not given) was 101% (active).
The value for `Cc1ccc(S(=O)(=O)NC(C)C(=O)NCc2ccc(Cl)cc2)cc1` (stereo not given) was 5.87% (inactive); that for `CCN(CC)c1ccc(NC(=O)CN2CCN(c3ccccn3)CC2)cc1` was -1.84% (inactive).
The value for `COc1cccc(CNc2nc(NCc3cccs3)nc3ccsc23)c1` was 51.9% (active); that for `NC(Cc1ccc(F)cc1)c1csc(Nc2nncc3ccccc23)n1` (stereo not given) was -3.42% (inactive).
For the compound `O=C(NNC(=O)c1ccc(-c2ccccc2)cc1)Nc1ccccc1`, the inhibition is -2.91% (inactive).
The value for `CCn1c(C(C)C)n[nH]c1=S` was -7.45% (inactive); that for `O=C(NC(Cc1ccccc1)C(=O)N1CCCC1C(=O)O)c1ccccc1` (stereo not drawn) (Bz-Phe-Pro-OH; configuration not given here) was -9.18% (inactive); that for `CC12CN(Cc3ccccc3)CC(C)(CN(Cc3ccccc3)C1)C2=NO` was 38.2% (active).
The value for `COc1ccc(-c2csc(Nc3cccc(C)n3)n2)cc1OC` was -13.9% (inactive).
The value for `CN(C)CCNC(=O)c1ccc(-c2cn3c(-c4ccc(Oc5ccccc5)cc4)cnc3cn2)cc1` was -3.33% (inactive).
As for `c1ccc2c(c1)CSc1sccc1C2=C1CCNCC1`, the inhibition was 99.6% (active).
The value for `CCCOc1ccc(F)cc1-c1cc(C(=O)Nc2ccc(F)c(Cl)c2)[nH]n1` was 58.9% (active).
The value for `CCC(C)C(CO)NC(=O)/C=C/[C@H]1O[C@@H](n2cnc3c(NC(=O)c4ccccc4)ncnc32)[C@H](O)[C@@H]1O` (stereo not given in full) was 3.77% (inactive).
The value for `CCN1CCN(CCNC(=O)c2ccc3c(c2)NC(=O)/C(=C\c2cccc(Cl)c2)S3)CC1` was 3.02% (inactive); that for `COc1ccc(C(c2nnnn2C2CCCCC2)N2CCN(c3ccccc3F)CC2)cc1` (stereo not given) was -2.28% (inactive); that for `CCOC(=O)[C@H]1[C@H]2COc3ccc(C)cc3[C@@H]2N2C(=O)CN(Cc3ccc(F)cc3)C(=O)[C@@]12C` was 35.9% (active).
Turning to `O=C(COc1ccccc1)Nc1nonc1NC(=O)COc1ccccc1`, the inhibition was 3.1% (inactive).
The value for `Cc1cc(C)n(CC(=O)Nc2ccc([N+](=O)[O-])cc2)n1` was -1.63% (inactive); that for `Fc1ccc(-n2c(Cc3ccccc3)nnc2SCc2nc(-c3ccc(Cl)cc3)no2)cc1` was -1.38% (inactive); that for `CCNC(=S)N(CCN(CC)CC)Cc1cc2cc3c(cc2[nH]c1=O)OCCO3` was -13% (inactive).
Consider `CCc1nc2c(=O)[nH]cnc2o1`, for which the inhibition is -5.65% (inactive).
As to `COc1ccccc1C(=O)Nc1ccnn1C1CCN(C(=O)C(C)(C)C)CC1`, the inhibition was 47.4% (active).
The value for `S=C(NCCCc1cnc[nH]1)NCCCN(Cc1ccc(Cl)c(Cl)c1)c1ccc(Br)cn1` was 0.91% (inactive).
As to `C[C@@H]1CN([C@H](C)CO)C(=O)c2cc(-c3ccc(F)cc3)cnc2O[C@H]1CN(C)C(=O)c1ccc(F)cc1`, the inhibition was -3.76% (inactive).
The value for `Fc1cccc2ncnc(OCc3ccccc3)c12` was -13.7% (inactive).
The value for `CCN(CC)CCn1c2c(c(SCC(=O)Nc3nc4ccccc4s3)nc1=O)CCCC2` was 42.1% (active).
The value for `O=C(/C=C/[C@H]1O[C@@H](n2ccc(=O)[nH]c2=O)[C@H](O)[C@@H]1O)NCc1ccccn1` was -44.8% (inactive); that for `O=S1(=O)CC(N2CCN(CCO)CC2)CN1C1CCCC1` (stereo not given) was -4.22% (inactive); that for `COc1cccc(-c2cnc3c(NC(C)=O)cc(-c4cc(F)ccc4OC)cn23)c1` was 13.1% (inactive).
In the case of `Cc1ccc(Cc2c(-c3ccco3)nc3ccc(Cl)cn23)cc1`, the inhibition is -22.8% (inactive).
The value for `CCN(CC)S(=O)(=O)c1ccc(N(C)CCc2ccc(OC)c(OC)c2)nc1` was -0.86% (inactive); that for `CCN1CCN(CCNC(=O)c2ccc(/C=C3/Sc4ccccc4N(Cc4cccc(C)c4)C3=O)cc2)CC1` was 35.2% (active); that for `CCC1Oc2ccccc2N(CC(=O)NCCCN2CCN(CC)CC2)C1=O` (stereo not given) was -1.31% (inactive).
Regarding `C[C@@H]1CN([C@H](C)CO)C(=O)CCCn2nncc2CO[C@@H]1CN(C)S(=O)(=O)c1cccc(C#N)c1`, the inhibition was -0.77% (inactive).
The value for `CCOC(=O)c1ccc(-c2ccc3ncnc(N(C)Cc4sccc4C)c3c2)o1` was -1.82% (inactive); that for `O=C(CSc1nnc2c(n1)[nH]c1ccccc12)NC1CCCCC1` was -3.99% (inactive).
The value for `CCCc1nc2ccccc2c(C(=O)OCc2nnc(-c3cc(OC)c(OC)c(OC)c3)o2)c1CC` was 24.3% (active); that for `CC(C)Oc1cc(F)ccc1-c1cc(C(=O)Nc2ccc(F)cc2)[nH]n1` was 5.41% (inactive).
The value for `CC(NC(=O)c1ccccc1SCC(=O)N1CCCC1)c1ccccc1` (stereo not given) was -16.6% (inactive); that for `CC(C)C[C@H]1CN([C@@H](Cc2ccccc2)CN2CCC[C@@H]2CN2C(=O)C(=O)NC[C@@H]2Cc2ccc(O)cc2)C(=O)C(=O)N1CCc1ccccc1` was 6.28% (inactive).
On to `COc1ccccc1CNC(=O)Cn1c(=O)oc2cc(Cl)ccc21`, for which the inhibition was -12.3% (inactive).
The value for `CC1=C(C(=O)N2CCOCC2)CC(CC(=O)NCc2cccs2)C(=O)N1CCCN1CCCC1=O` (stereo not given) was 4.82% (inactive); that for `OC(c1ccccc1)C(CN1CCOCC1)c1ccccc1` (stereo not given) was -25.3% (inactive); that for `CCOc1cc(/C=N/NC(=O)c2ccc(CSc3nncn3C)cc2)ccc1OCC(=O)N1CCOCC1` was -1.07% (inactive).
The value for `COc1ccccc1-n1c(SCC(=O)Nc2cccc(C(=O)O)c2)nnc1-c1ccccc1O` was -23.3% (inactive); that for `COc1ccc(C(c2nnnn2C2CCCC2)N2CCN(C/C=C/c3ccccc3)CC2)cc1` (stereo not given) was 48.7% (active).
The value for `CC(=O)N[C@@H](C)C(=O)N1CCC(n2nccc2NC(=O)CCCc2ccccc2)CC1` was -3.58% (inactive); that for `CSc1ncccc1C(=O)N1CCCC(Nc2ccc(F)c(F)c2)C1` (stereo not given) was -21.9% (inactive); that for `CSCCC(NC(=O)c1ccco1)C(=O)NCCc1ccc(F)cc1` (stereo not given) was 4.11% (inactive).
Take `COc1ccc(C)cc1NC(=S)Nc1ccccc1SC`: the inhibition is -4.63% (inactive).
As for `O=C(CCNc1n[nH]c(=O)[nH]c1=O)N/N=C\c1ccc(Br)cc1`, the inhibition is -20% (inactive).
The value for `COc1cc(NC(=O)c2cc(-c3ccc(F)cc3OC(C)C)n[nH]2)cc(OC)c1OC` was 8.53% (inactive); that for `CC[C@@H](C)[C@@H]1CN([C@@H](C)CN2CCC[C@H]2CN2C(N)=NC[C@H]2C(C)C)C(=N)N1CCc1ccc(Cl)c(Cl)c1` was 16.5% (inactive).
The value for `CCC(C)NCCOCCOc1ccc(Br)cc1C` (stereo not given) was 34.6% (active); that for `Cc1cc(C)cc(OCC(=O)OCC(=O)NC2CCCC2)c1` was 5.15% (inactive).
The value for `COc1ccc(C(=O)NN2C(=O)C3C(c4ccccc4)C=CC(c4ccccc4)C3C2=O)cc1` (stereo not given) was 27.3% (active).
For the compound `COc1ccc(C2=Nc3ccccc3NC(=O)C2N(C(=O)c2cc3ccccc3[nH]2)c2ccccc2)cc1` (stereo not given), the inhibition was -26.4% (inactive).
With `CCc1nc2ccc(C(=O)N3CCN(S(=O)(=O)CC)CC3)cn2c1N(C=O)CCC(C)C`, the inhibition was -13.9% (inactive).
With `O=C(Nc1cccc(Cl)c1N1CCOCC1)c1cccnc1`, the inhibition was -2.23% (inactive).
The value for `CC(=O)Nc1ccc(-c2csc(NC(=O)Nc3ccccc3)n2)cc1` was 38.3% (active); that for `O=C(NCCCO)c1cc2c([nH]c3ccccc32)c(-c2ccc(F)cc2)n1` was 1.06% (inactive); that for `Cc1ccc(S(=O)(=O)N2CCN(c3ncnc4ccccc34)CC2)cc1` was 35.8% (active).
The value for `Cc1ccc([C@H]2N[C@]3(CCCN(Cc4ccccc4)C3=O)[C@H]3C(=O)N(Cc4ccccc4)C(=O)[C@@H]23)cc1` was -11.4% (inactive).
The value for `COc1cc(OC)c(C2=NOC(C(=O)Nc3c(C)n(C)n(-c4ccccc4)c3=O)C2)cc1Cl` (stereo not given) was -4.11% (inactive); that for `C[C@@H](C(=O)Nc1ccc2ccccc2c1)[C@@H]1C[C@@]1(C)[C@@H](NC(=O)c1cccnc1)c1ccccc1` was -3.75% (inactive); that for `O=C(Cn1cnc2ccccc2c1=O)NCC1COc2ccccc2O1` (stereo not given) was -3.89% (inactive).
Consider `COC(=O)c1ccc(CN2C(=O)C(Cc3ccccc3)ON=C2c2ncccc2C)o1` (stereo not given), for which the inhibition was 0.28% (inactive).
The value for `Cc1cccc(-c2nc3ccc(C(=O)NCCN4CCN(C)CC4)cc3nc2-c2cccc(C)c2)c1` was 46.9% (active); that for `CC(C)C[C@H]1CNC(=S)N1C[C@H]1CCCN1C[C@H](Cc1ccc(O)cc1)N1C[C@H](Cc2ccc(O)cc2)N(CC2CCCCC2)C1=S` was 1.57% (inactive); that for `COc1ccc(CCNc2ncnc3nc[nH]c23)cc1OC` was 5.06% (inactive).
The value for `CCOc1ccc(NC(=O)c2ccc(NC(=O)COC(=O)c3ccc(NC(=O)CC#N)cc3)cc2)cc1` was 7.32% (inactive); that for `Cn1c(=O)n(C)c2cc(S(=O)(=O)Nc3ccc(F)cc3)ccc21` was 0.75% (inactive).
The value for `CC1(C(=O)NS(=O)(=O)c2ccccc2)CCN1C(=O)Cc1ccc(-c2ccccc2)cc1` (stereo not given) was -13% (inactive); that for `CCOc1ccc2[nH]c(=S)sc2c1` was -3.12% (inactive).
